Laboratory results taken from PubChem BioAssay.
Activity calls are given as the source filed them.

Test: changes in parasitized red cell lysis, either direction – P. falciparum Indochina, OD700, 3 h, PSAC antagonist project, primary screen (AID 1156)
Settings: P. falciparum-infected erythrocytes, osmotic lysis, higher = more signal, called active from +8 up or from −8 down

z-score, inactive:
C=CCN1C(=O)[C@]2(O[C@H](CCO)[C@@H]([Si](C)(C)c3ccc(OC)cc3)[C@@H]2C)c2cc(N3C(=O)c4cccc5cccc3c45)ccc21 0.0626
C[N+](C)(C)CCCCNC(=O)[C@H]1C[C@H]2C(=O)N[C@@H](Cc3ccccc3)C(=O)N2[C@H]1c1ccc(O)cc1 -0.271
COC(=O)[C@@]1(Cc2ccc(F)cc2)[C@H]2c3cc(C(=O)N4CCCC4)n(Cc4cc(C)n(C)n4)c3C[C@H]2CN1C(=O)c1ccccc1 0.424
Cc1ccc(S[C@]2(C(=O)NCC(F)(F)F)CC(=O)N(C(C)C)[C@@H]2c2ccc(CO)cc2I)cc1 0.24
CO[C@H]1O[C@H](CO)[C@@H](OC(=O)Nc2ccc(Br)cc2)[C@H](OC(=O)c2cc3ccccc3[nH]2)[C@H]1OC(=O)c1cc2ccccc2[nH]1 -0.368
COc1ccc(CCNC(=O)[C@@]2(Sc3ccc(C)cc3)CC(=O)N(C3CCCCC3)[C@@H]2c2ccc(CO)cc2I)cc1 -0.325
CC(C)c1ccc(NN2C(C(O)c3cc(C(F)(F)F)cc(C(F)(F)F)c3)C=CC3C(=O)N(c4ccccc4)C(=O)C32)cc1 (stereo not given) -1.37
COc1ccc([C@H]2OC[C@@H]3CC4(CC=CC4)C(=O)N32)cc1 -0.51
CN1C(=O)C2C=CC(C(O)C3CC=CCC3)N(NC(=O)OC(C)(C)C)C2C1=O (stereo not given) -0.138
N#Cc1ccc(NN2C(C(O)c3c(F)cccc3Cl)C=CC3C(=O)N(c4ccccc4)C(=O)C32)cc1 (stereo not given) 1.21
